Test results from ChEMBL document CHEMBL3433997, “St. Jude Leishmania screening dataset” (2016).

Target: Glucose transporter (Leishmania mexicana) (UniProt O61059)
Assay: ST_JUDE_LEISH: Cytotoxicity at 2uM final concentration against transgenic Leishmania Mexicana promastigotes LmGT2 that are glucose transport deficient and complemented with the L. Mexicana glucose transporter 2. Activity is measured by DNA content using SYBR green in vitro
Format: functional

Q: Which inhibition does the source give for `O=C(Nc1ccccc1)Nc1cccc(-c2nn3c(OCC4CCCCN4)cccc3c2-c2ccncc2)c1` (centres undefined) here?
A: 1.3%

Q: For `COc1cc2ncnc(NCCc3ccccc3Cl)c2cc1OC`, which inhibition is on record?
A: -0.92%

Q: For `CS(=O)(=O)c1ccc(CNCc2cccc(-c3ccc(-c4nc5cc(C(F)(F)F)ccc5[nH]4)cc3)c2)cc1`, which inhibition is on record?
A: 3.3%

Q: With `CCCCCCP(=O)(COc1ccc(CCN(CC(O)COc2cccc3[nH]c(C(N)=O)cc23)CC(O)COc2cccc3[nH]c(C(N)=O)cc23)cc1)OCCCC` (centres undefined) as the molecule, how does the inhibition read?
A: 6.45%

Q: For `Cc1noc(C)c1-c1ccc2c(Nc3ccccc3C(C)(C)C)c(C(=O)NCc3ccc(OC(C)C)cc3)cnc2c1`, which inhibition is on record?
A: 5.28%

Q: Which inhibition does the source give for `COc1ccccc1CCNc1nc(C)cc(N[C@@H](CC(C)C)C(=O)NCc2cccs2)n1` here?
A: 4.04%

Q: With `Cc1cccc2nc(-c3ccc(-c4ccc(CNCc5cnn(-c6ccccc6)n5)cc4)cc3)[nH]c12` as the molecule, how does the inhibition read?
A: 1.19%

Q: `O=c1cc(NCCCCNCc2cccc(C(F)(F)F)c2)[nH]c2ccccc12` was tested. Which inhibition did it give?
A: 5.78%

Q: `CC(C)CCn1c(Sc2ccc(C#N)c([N+](=O)[O-])c2)nnc1-c1ccccc1Cl` was tested. Which inhibition did it give?
A: 1.46%

Q: `Cc1cccc2nc(-c3cccc(-c4ccc(NC(=O)Nc5ccc(F)c(F)c5F)cc4)c3)[nH]c12` was tested. Which inhibition did it give?
A: 3.22%

Q: How did the inhibition turn out when `COc1ccc(CNCCc2cccs2)cc1-c1ccc(OC)c(S(=O)(=O)NCCN2CCCC2)c1` was run?
A: 3.49%

Q: Which inhibition does the source give for `c1ccc(-c2cc(NCCCn3ccnc3)nc(-c3cccnc3)n2)cc1` here?
A: 0.94%

Q: How did the inhibition turn out when `Cc1cccc2nc(-c3ccc(-c4ccc(NC(=O)c5cncn5C)cc4)s3)[nH]c12` was run?
A: 7.26%

Q: For `COc1ccc(C=Cc2cc(=N)c3ccccc3[nH]2)cc1Br`, which inhibition is on record?
A: 1.29%
